# The source made the active and inactive calls. The calls were made as follows: active = hit-call score of the fitted dose curve at least 0.9, where 1 is the maximum; inactive = score below 0.9.
# Tests used:
# [1] = read-out: TIMP metallopeptidase inhibitor 2 (TIMP2), TIMP2 (gene 7077); assay: BSK_KF3CT_TIMP2: BioMAP Diversity Plus: KF3CT Assay for TIMP metallopeptidase inhibitor 2 (TIMP2) Biomarker Activity (AID 2283071); settings: primary human keratinocytes with fibroblasts; actives raise or lower the signal
# Summary of the method: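 Co-culture of human primary keratinocytes and foreskin fibroblasts, measured 24 h after chemical dosing. TIMP-2 quantified by ELISA and fitted in both directions relative to DMSO. Cytotoxicity checked in parallel cultures by SRB total-protein staining.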
# [2] = read-out: Transforming growth factor beta 1 (TGFb1), TGFB1 (gene 7040); assay: BSK_KF3CT_TGFb1: BioMAP Diversity Plus: KF3CT Assay for Transforming growth factor beta 1 (TGFb1) Biomarker Activity (AID 2283072); settings: primary human keratinocytes with fibroblasts; actives raise or lower the signal
# Summary of the method: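 Human keratinocyte/foreskin fibroblast co-culture; TGF-b1 measured by ELISA 24 h after dosing, fitted bidirectionally versus DMSO. Cytotoxicity checked in parallel cultures by total protein (SRB staining, 560 nm).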
# [3] = read-out: C-C motif chemokine 2 (Homo sapiens) (UniProt P13500); assay: BSK_KF3CT_MCP1: BioMAP Diversity Plus: KF3CT Assay for Monocyte Chemoattractant Protein 1 (MCP1/CCL2) Biomarker Activity (AID 2283073); settings: primary human keratinocytes with fibroblasts; actives raise or lower the signal
# Summary of the method: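 Human keratinocyte–foreskin fibroblast co-culture; MCP-1 measured by ELISA 24 h after dosing. Bidirectional fit vs DMSO; cytotoxicity tracked by SRB total protein in parallel cultures.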
# [4] = read-out: Matrix Metallopeptidase 9 (MMP9), MMP9 (gene 4318); assay: BSK_KF3CT_MMP9: BioMAP Diversity Plus: KF3CT Assay for Matrix Metallopeptidase 9 (MMP9) Biomarker Activity (AID 2283074); settings: primary human keratinocytes with fibroblasts; actives raise or lower the signal;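 as to AC50: MMP9 protein level quantified by ELISA in the co-culture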
# Summary of the method: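 Human keratinocyte/foreskin fibroblast co-culture; compound added; 24 h; MMP-9 by ELISA; bidirectional fit vs DMSO baseline.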
# [5] = read-out: urokinase plasminogen activator (uPA), PLAU (gene 5328); assay: BSK_KF3CT_uPA: BioMAP Diversity Plus: KF3CT Assay for urokinase plasminogen activator (uPA) Biomarker Activity (AID 2283075); settings: primary human keratinocytes with fibroblasts; actives raise or lower the signal
# Summary of the method: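 ELISA readout of uPA, analyzed for signal gain or loss relative to DMSO, from a human primary keratinocyte–foreskin fibroblast co-culture measured 24 h after chemical treatment.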
# CD40, CD40 (gene 958) = assay: BSK_LPS_CD40: BioMAP Diversity Plus: LPS Assay for CD40 Biomarker Activity (AID 2283076); settings: primary human HUVEC with PBMC; actives raise or lower the signal
# Summary of the method: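 HUVEC plus PBMC co-culture stimulated with LPS; CD40 quantified by ELISA 24 h after compound dosing. Fitting was bidirectional relative to DMSO. SRB staining of parallel cultures flagged overt cytotoxicity.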
# [6] = read-out: E-selectin (Homo sapiens) (UniProt P16581); assay: BSK_LPS_Eselectin: BioMAP Diversity Plus: LPS Assay for Eselectin Biomarker Activity (AID 2283077); settings: primary human HUVEC with PBMC; actives raise or lower the signal
# Summary of the method: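 Human umbilical vein endothelial cells co-cultured with PBMC under LPS stimulation; cell-surface E-selectin measured by ELISA 24 h after dosing. Change in either direction versus DMSO, with SRB total-protein staining in parallel cultures for cytotoxicity.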
# [7] = read-out: Interleukin-8 (IL8), CXCL8 (gene 3576); assay: BSK_LPS_IL8: BioMAP Diversity Plus: LPS Assay for Interleukin-8 (IL8) Biomarker Activity (AID 2283078); settings: primary human HUVEC with PBMC; actives raise or lower the signal
# Summary of the method: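 Human umbilical vein endothelial cells co-cultured with PBMC, LPS-stimulated, exposed to compound for 24 h. IL-8 quantified by ELISA; fitted in both directions against DMSO, with SRB total-protein staining of parallel cultures for cytotoxicity.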
# [8] = BSK_LPS_SRB: Viability Assessment in the BioMAP Diversity Plus: LPS Assay (AID 2283079); settings: primary human HUVEC with PBMC;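 also: total protein by sulforhodamine B absorbance as a cytotoxicity measure; measured one day after compound addition; fitted in both directions against DMSO so loss or gain of signal counts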
# Summary of the method: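 Co-culture of human umbilical vein endothelial cells and PBMC, read 24 h after dosing. Total protein by 0.1% SRB staining after 10% TCA fixation, absorbance at 560 nm; bidirectional fit against DMSO.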
# [9] = read-out: Interleukin-1 alpha (IL1a), IL1A (gene 3552); assay: BSK_LPS_IL1a: BioMAP Diversity Plus: LPS Assay for Interleukin-1 alpha (IL1a) Biomarker Activity (AID 2283080); settings: primary human HUVEC with PBMC; actives raise or lower the signal
# Summary of the method: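 Human umbilical vein endothelial cells co-cultured with PBMC and stimulated with LPS; IL-1a measured by ELISA 24 h after dosing. Bidirectional fitting against DMSO; cytotoxicity checked by SRB staining in parallel cultures.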
# Sequence of E-selectin (Homo sapiens) (P16581 whole entry, looked up): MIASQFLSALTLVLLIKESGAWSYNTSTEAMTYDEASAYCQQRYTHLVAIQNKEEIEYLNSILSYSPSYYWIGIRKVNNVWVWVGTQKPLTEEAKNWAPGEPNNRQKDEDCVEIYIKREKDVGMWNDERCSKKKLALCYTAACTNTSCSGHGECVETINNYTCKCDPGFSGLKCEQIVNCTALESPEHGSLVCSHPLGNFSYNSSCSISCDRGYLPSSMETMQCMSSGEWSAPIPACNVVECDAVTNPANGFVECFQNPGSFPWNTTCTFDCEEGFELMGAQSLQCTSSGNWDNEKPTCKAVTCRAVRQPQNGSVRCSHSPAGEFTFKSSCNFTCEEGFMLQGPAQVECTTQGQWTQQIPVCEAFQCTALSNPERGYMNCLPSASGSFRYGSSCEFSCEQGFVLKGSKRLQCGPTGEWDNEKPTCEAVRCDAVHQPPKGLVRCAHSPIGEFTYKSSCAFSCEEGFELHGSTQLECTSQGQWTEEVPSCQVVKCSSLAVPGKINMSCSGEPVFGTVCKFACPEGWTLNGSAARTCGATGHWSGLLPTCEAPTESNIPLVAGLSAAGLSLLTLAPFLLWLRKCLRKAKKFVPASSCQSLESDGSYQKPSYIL
SMILES,outcome [1],outcome [2],outcome [3],outcome [4],outcome [5],"AC50 (CD40, CD40 (gene 958))",AC50 [6],AC50 [7],outcome [8],AC50 [9],AC50 [1],AC50 [3],AC50 [4],AC50 [5],"outcome (CD40, CD40 (gene 958))",outcome [6],outcome [7],outcome [9],AC50 [2],AC50 [8]
CC(=O)C(Cl)C(=O)N(C)C (stereo not given),inactive,inactive,inactive,inactive,inactive,15.5 µM (active),15.4 µM (active),13.6 µM (active),inactive,14.4 µM (active),–,–,–,–,–,–,–,–,–,–
CCCCC(CC)CO[N+](=O)[O-] (stereo not given),–,inactive,–,–,–,–,–,–,inactive,–,31.7 µM (active),30.4 µM (active),34.7 µM (active),35.3 µM (active),inactive,inactive,inactive,inactive,–,–
CCC(C)(C)c1ccc(O)c(C(C)(C)CC)c1,–,–,–,–,–,13.6 µM (active),27 µM (active),28.1 µM (active),–,14.3 µM (active),9.47 µM (active),10.6 µM (active),10.3 µM (active),7.77 µM (active),–,–,–,–,8.12 µM (active),15 µM (active)
CN(C)N=O,inactive,inactive,inactive,inactive,inactive,–,–,–,inactive,–,–,–,–,–,inactive,inactive,inactive,inactive,–,–
COP(=S)(OC)Oc1cc(Cl)c(Cl)cc1Cl,–,–,inactive,inactive,inactive,–,–,–,inactive,–,32.2 µM (active),–,–,–,inactive,inactive,inactive,inactive,36.3 µM (active),–
C=CC(=O)OCCCCCC(C)C,inactive,inactive,inactive,inactive,inactive,–,–,–,inactive,–,–,–,–,–,inactive,inactive,inactive,inactive,–,–
COc1cc(-c2ccc(N)c(OC)c2)ccc1N,inactive,inactive,inactive,inactive,inactive,–,–,–,inactive,–,–,–,–,–,inactive,inactive,inactive,inactive,–,–
CCNc1nc(NC(C)(C)C)nc(SC)n1,–,inactive,inactive,inactive,inactive,–,–,–,inactive,–,20 µM (active),–,–,–,inactive,inactive,inactive,inactive,–,–
Oc1ccc(-c2ccccc2)cc1,inactive,inactive,–,inactive,inactive,–,–,–,inactive,–,–,0.016 µM (active),–,–,inactive,inactive,inactive,inactive,–,–
CC12CC1(C)C(=O)N(c1cc(Cl)cc(Cl)c1)C2=O (stereo not given),inactive,inactive,inactive,inactive,inactive,–,–,–,inactive,–,–,–,–,–,inactive,inactive,inactive,inactive,–,–
C[C@@H]1C[C@@H]([C@H](O)CC2CC(=O)NC(=O)C2)C(=O)[C@@H](C)C1,–,–,–,–,–,3.35 µM (active),1.77 µM (active),6.73 µM (active),–,5.63 µM (active),8.4 µM (active),0.991 µM (active),4.67 µM (active),13.2 µM (active),–,–,–,–,2.79 µM (active),6.14 µM (active)
ClC1=C(Cl)[C@]2(Cl)[C@H]3[C@H]([C@H]4C=C[C@H]3C4)[C@@]1(Cl)C2(Cl)Cl,inactive,–,inactive,inactive,inactive,–,–,0.16 µM (active),–,–,–,–,–,–,inactive,inactive,–,inactive,2.86 µM (active),5.73 µM (active)
O=C(OC1CCCCC1)c1ccccc1C(=O)OC1CCCCC1,–,–,inactive,–,inactive,15.5 µM (active),20.9 µM (active),20.9 µM (active),–,20.9 µM (active),20.9 µM (active),–,9.72 µM (active),–,–,–,–,–,2.62 µM (active),20.9 µM (active)
BrCCBr,inactive,inactive,inactive,inactive,inactive,–,–,–,inactive,–,–,–,–,–,inactive,inactive,inactive,inactive,–,–
Nc1ncc([N+](=O)[O-])s1,inactive,inactive,inactive,inactive,inactive,–,–,–,inactive,–,–,–,–,–,inactive,inactive,inactive,inactive,–,–
CCOP(=S)(OCC)Oc1nc(Cl)c(Cl)cc1Cl,inactive,inactive,inactive,inactive,inactive,20 µM (active),–,–,inactive,–,–,–,–,–,–,inactive,inactive,inactive,–,–
Oc1cccc2cccnc12,–,–,–,–,–,–,–,–,inactive,–,3.68 µM (active),2 µM (active),2.46 µM (active),2.74 µM (active),inactive,inactive,inactive,inactive,2.35 µM (active),–
